# 697 NFkB inh – inhibitors of the PMA/ionomycin-induced NF-kB reporter in 697 B cells. 697 B-cell NF-kB luciferase reporter, 16 h. inhibition, % at 4 µM. 330,000 tested, 0.33% active. AID 435022; in the data active = inhibition above about 35%
# SMARCA2 act – increases SMARCA2 function in MMTV reporter cells. 370,000 tested, 1% active. AID 652017. activation, % at 9.1 µM. MG213 cells, MMTV-luciferase reporter, dexamethasone, overnight; in the data active = activation above about 7.8%;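 also: 0% = vehicle wells and 100% = reference activator wells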
# Gli-Sufu block – Gli-Sufu pathway antagonism. Sufu-KO-LIGHT fibroblasts, Gli luciferase reporter luminescence. inhibition, % at 5 µM. 340,000 tested, 0.74% active;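 active = inhibition above about 55%, limit read from the data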;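 also: 0% = DMSO-treated cells and 100% = wells with medium but no cells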
# Jurkat NFkB inh – lowers PMA/ionomycin-induced NF-kB signal in Jurkat cells | AID 435003 | 330,000 tested, 0.53% active | PMA/ionomycin-induced NF-kB luciferase reporter, luminescence | inhibition, % at 4 µM; in the data active = inhibition above about 50%
# esBAF inh – inhibitors of esBAF chromatin remodeling in mouse ES cells | reporter increase, % at 12.5 µM | 350,000 tested, 2% active | AID 602393 | Bmi1-luciferase knock-in reporter, 24 h; 100% = twice the neutral-well signal; in the data active = activation above about 40%;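 also: 0% = median of the plate's neutral control wells and 100% = double that signal; a rise in the Bmi1 reporter signal indicates esBAF inhibition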
# * hit, by the source's call; ? = inconclusive; . = no result given. Sampled rows, rich in hits. Any-hit rate of the full collection: about 3.3%.
SMILES,697 NFkB inh,SMARCA2 act,Gli-Sufu block,Jurkat NFkB inh,esBAF inh
Cc1ccc(NC(=O)Nc2cccc(F)c2)nc1,-99.1,5.0,-50.5,-96.3,52.6*
CNC(=S)N/N=C/c1ccc(N(C)C)cc1,-53.4,2.9,-25.8,-77.8,.
COc1cccc(-c2nnc(-c3ccc(C(F)(F)F)cc3)o2)c1,-23.4,0.6,-55.2,-28.4,54.9*
COc1cccc(OC)c1C1=CC(=O)C[C@H](c2ccc3c(c2)OCO3)C1,-10.9,-0.7,3.9,-5.5,1.1
O=C(CSc1nc2ccccc2s1)CSc1nc2ccccc2s1,7.2,-3.0,-9.4,-2.5,-1.9
c1ccc(-c2cccc(-c3ccccc3)n2)cc1,-14.0,-0.7,19.3,-27.5,43.6*
CC1=NN(c2nc(-c3ccc(Cl)cc3)cs2)C(=O)C1,-70.4,3.8,-4.2,-42.4,-4.0
O=C(Nc1ccccc1)Nc1cccc2cccnc12,-101.9,1.9,-71.8,-107.8,85.3*
O=C(C[C@@H]1CC[C@H](NC(=O)Nc2cc(F)ccc2F)[C@@H](CO)O1)NCc1ccccn1,.,.,.,.,-2.1
O=C(Nc1ccccc1)Nc1ccccn1,-25.5,5.3,-30.6,-39.4,44.7*
Cc1ccc(OCC(=O)O/N=C(\N)c2ccccn2)cc1C,-105.2,3.8,-107.7,-84.9,.
C/C(=N\N=C1\NC(=O)C(Cc2ccccc2)S1)c1ccccc1 (stereo not drawn),10.3,-1.1,-5.5,-7.1,.
COc1ccccc1C(=O)Nc1ccc(N2CCN(S(C)(=O)=O)CC2)cc1,-10.0,-0.6,-42.8,-10.6,43.6*
O=C(O)c1cccc(Nc2nc3ccccc3nc2NS(=O)(=O)c2ccc(F)cc2)c1,-3.1,-1.1,-17.7,-7.5,-2.0
CN(/N=C/c1ccc2c(c1)OCO2)c1ccccc1,-120.7,3.2,-72.8,-102.7,50.6*
CCNC(=O)C[C@@H]1CC[C@@H]2[C@H](COC[C@H](O)CN2C(=O)Nc2ccc3c(c2)OCO3)O1,.,.,.,.,43.8*
CCOC(=O)c1c(NC(=O)c2nn(CC)cc2Br)c(C#N)nn1-c1ccccc1,-9.9,-3.2,7.0,4.6,-4.6
COCC(=O)N(C)C[C@H]1Oc2cc(-c3ccncc3)ccc2S(=O)(=O)N([C@H](C)CO)C[C@H]1C,.,.,.,.,-0.7
Cc1ccc2oc(C(=O)N3CCCCCC3)c(C)c2c1,-59.3,0.6,-59.8,-67.1,63.8*
CCCCC(=O)Nc1ccc(N2CCN(S(C)(=O)=O)CC2)cc1,11.1,-1.5,-8.8,13.9,-8.4
Cc1cccc(NC(=S)NNC(=O)c2sccc2C)c1,-61.4,2.9,-25.4,-47.8,42.0*
Cc1cccc(-c2ncc(S(=O)(=O)C(C)(C)C)c(N)n2)c1,-62.3,-1.6,-24.6,-78.3,67.7*
O=C(NCCc1c[nH]c2ccccc12)Nc1cccc2ccccc12,-22.8,-3.1,7.0,8.3,-0.4
O=C(Nc1ccc(N2CCOCC2)c(Cl)c1)c1cc2ccccc2o1,-144.3,.,-1.8,-109.9,64.2*
Cc1oc(-c2ccc(Cl)cc2)cc1C(=O)O,-73.2,4.0,-13.9,-16.7,55.6*
SMILES,697 NFkB inh,SMARCA2 act,Gli-Sufu block,Jurkat NFkB inh,esBAF inh
Cc1occc1C(=O)NCCCCNC(=O)c1ccoc1C,2.0,-1.3,1.0,-0.4,.
COC(=O)[C@@H]1[C@@H](CO)[C@@H]2Cn3c(ccc(-c4cccc(OC)c4)c3=O)[C@@H]2N1CC1CC1,.,.,.,.,4.5
CCC(=O)N(C)C[C@@H]1Oc2ncc(C#CC(C)(C)O)cc2C(=O)N([C@H](C)CO)C[C@H]1C,.,.,.,.,-3.2
COc1ccccc1-c1noc(-c2cccs2)n1,-113.2,2.4,16.8,-103.7,54.8*
CCN(c1ccccc1)c1ncnc2c1cnn2-c1ccccc1,-74.6,3.7,-40.0,-49.7,75.8*
CCCOC(=O)CN1C(=O)c2ccc(C(=O)OCCC)cc2C1=O,24.4,1.5,2.0,-1.4,-2.7
O=S(=O)(N[C@H]1CC[C@H](CCn2cc(C3CC3)nn2)O[C@@H]1CO)c1ccc(F)cc1,.,.,.,.,-1.4
O=C(Nc1nc(-c2ccccc2)ns1)c1cccs1,-21.7,1.1,-39.7,-28.7,44.2*
CC(=O)Nc1ccc2c3c(cccc13)CC2,5.0,-2.1,-1.9,-3.6,-2.9
Brc1ccccc1Cn1nnc(-c2ccc(N3CCOCC3)cc2)n1,.,6.4,.,.,.
Cc1ccc2nc(-c3cccc(Br)c3)c(Cc3ccccn3)n2c1,.,-2.1,.,.,48.0*
O=C(N[C@H]1C/C=C\C[C@H](CC(=O)N(CCO)Cc2ccccc2)C(=O)N[C@@H](c2ccccc2)COC1=O)OCC1c2ccccc2-c2ccccc21,-11.1,.,66.5*,-3.1,-42.4
C[C@@H]1CN([C@H](C)CO)S(=O)(=O)c2ccc(C#CC3(O)CCCC3)cc2O[C@H]1CN(C)C(=O)c1ccncc1,.,.,.,.,6.5
Nc1nnc(COc2ccc(Br)cc2Br)s1,-148.8,4.9,-64.9,-72.1,69.1*
CCc1ccc(NC(=O)c2cc(C)no2)cc1,-40.6,5.3,-26.9,-68.4,55.5*
CCn1c(CCNC(=O)c2cccs2)nnc1SCC(=O)Nc1nc(-c2ccccc2)cs1,-21.1,-4.9,-6.3,-13.6,44.3*
CC=Cc1ccc2n(c1=O)C[C@H]1[C@H](CO)[C@@H](C(=O)N3CCc4ccccc4C3)N[C@@H]21 (mixture of isomers),.,.,.,.,2.0
C[C@@H]1CN([C@H](C)CO)C(=O)c2cc(NS(=O)(=O)c3ccc(F)cc3)ccc2O[C@@H](C)CCCCO[C@H]1CN(C)Cc1ccccc1,.,.,.,.,-6.4
O=C(CCNC(=O)c1ccccc1Cl)Nc1nc2ccc(F)cc2s1,-27.1,3.0,-16.8,-20.6,51.9*
COc1ccc(CNC(=O)C[C@@H]2C[C@@H]3c4cc(NS(C)(=O)=O)ccc4O[C@@H]3[C@@H](CO)O2)cc1,.,.,.,.,-1.4
COc1ccc(NC(=S)NC(=NS(=O)(=O)c2ccc(Cl)cc2)c2ccccc2)cc1,-82.7,-1.0,-70.7,-59.0,112.9*
CSc1ccc(/C=N/NC(=O)CNc2cccc3ccccc23)cc1,23.2,0.4,-6.0,0.0,.
COc1ccc(S(=O)(=O)Nc2ccc3c(c2)C(=O)N([C@@H](C)CO)C[C@H](C)[C@@H](CN(C)S(C)(=O)=O)O3)cc1,.,.,.,.,0.5
CN(C)CCCNc1nc2cc(-c3ccc4c(ccn4C)c3)sc2c(=O)n1C,.,7.7,.,.,67.2*
Cc1cc(C)c(S(=O)(=O)c2ccc(Cl)cc2)c(=O)[nH]1,-19.7,-1.4,0.1,-19.0,-11.5
O=c1oc(-c2ccccc2)nc2sc3c(c12)CCCC3,-63.5,1.1,-44.5,-55.3,56.0*
O=C(C[C@H]1CC[C@H]2[C@@H](COC[C@@H](O)CN2Cc2nccs2)O1)NCc1ccc(Oc2ccccc2)cc1,.,.,.,.,4.5
N/C(=N\c1nc2ccccc2o1)NC(=O)c1ccccc1Br,-94.7,-0.1,-36.8,-48.7,79.9*
NS(=O)(=O)c1ccc(CNc2ccc3ccccc3n2)cc1,-37.5,2.3,3.4,-34.9,51.5*
CCC(C)(C)c1ccc(Oc2cccc(C(=O)O)c2)cc1,-42.2,2.8,-43.0,-12.2,?

# Assay outcomes from PubChem BioAssay.
